“And” between values parts separate entries of the source, which are not always exact repeats. Identical values can stand only once. The source made the active and inactive calls. Unless noted, no rule for the calls is given here.
Experiments:
[1] = blockers of polyQ-driven CASP3 activation – cell-based (AID 1583); conditions: polyglutamine-induced caspase-3 activation, cell assay; stronger effect = higher value;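 tested at 10 µM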
[2] = compounds altering viability of human ES cells (AID 493140); conditions: human embryonic stem cell survival screen; stronger effect = higher value;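 also: cells exposed to compounds for four days before counting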
[3] = Wnt pathway potentiators raising nuclear beta-catenin – imaging, WNT3A-conditioned medium, mouse C2C12, NPC library, primary screen (AID 1117326; in the data active = nuclear beta-catenin stimulation mostly above about 4.2%, no sharp cut-off; inactive = mostly below about 10%); conditions: stronger effect = higher value
[4] = growth inhibition of GSK3B-pretreated HCT116 cells – cell-based, CellTiter-Glo, 0.2 to 20 µM (AID 1117336;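 active = compounds lowering colon cancer cell viability after pretreatment blocking the GSK3B kinase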); conditions: HCT116 viability after GSK3B inhibitor, at 20 µM, stronger effect = higher value
[5] = HCT116 colon cancer cell growth inhibition, primary screen, CellTiter-Glo luminescence, NPC library (AID 1117342;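 active = compounds that lower survival of HCT116 colon cancer cells in the luminescence readout, no numeric limit stated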); conditions: at 20 µM (top of the series)
[6] = reduced SW480 viability measured with CellTiter-Glo, NPC library, primary (AID 1117343;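 active = compounds that lower viability of the colon cancer cells in the luminescence readout, with no numeric limit stated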); conditions: CellTiter-Glo luminescence; at 20 µM (top of the series) unless noted
[7] = NPC library primary testing for decreased DLD-1 cell viability via CellTiter-Glo (AID 1117346;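 active = compounds that lower survival of DLD-1 colon cancer cells in the luminescence readout, no cutoff given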); conditions: DLD-1 viability, CellTiter-Glo luminescence; at 20 µM (top of the series)
[8] = biological target: 6-phosphogluconate dehydrogenase, decarboxylating (Homo sapiens) (UniProt P52209); assay: inhibition of human phosphogluconate dehydrogenase – biochemical, recombinant enzyme, NADPH absorbance, primary screen (AID 1159550;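 active = at least 20% inhibition of 6-phosphogluconate dehydrogenase activity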); conditions: recombinant 6PGD, NADPH absorbance 341 nm; at 10 µM; stronger effect = higher value
[9] = modulation of C. elegans fzo-1 (AID 1259413);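 also: fzo-1 mutant C. elegans worms in liquid wells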; conditions: C. elegans fzo-1 modulator screen, mean read-out; stronger effect = higher value
[10] = EMT-state selective cytotoxicity in co-culture – imaging, PC-3E GFP, TEM4-18 mCherry, primary screen (AID 1345086;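 active = compounds killing one labelled cell type while sparing the other, by normalised counts and ratio limits, not self-fluorescent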;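 as to all read-outs here: cells exposed to compound for 72 h before imaging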;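 as to red/green cell ratio (normalised): normalised mesenchymal count divided by normalised epithelial count so high means epithelial killing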); conditions: PC-3E GFP / TEM4-18 mCherry co-culture, imaging cell counts, at 1 µM; for red/green cell ratio (normalised): actives lie on both sides, counts scaled to control wells, 1 = unselective
[11] = viability loss with induced miR-34 in A549 – imaging, A549 dox-inducible miR-34, nuclei and caspase counts, primary screen (AID 1347080;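 active = compounds whose cell count with miR-34 switched on is under 0.7 times the count with it off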); conditions: A549 miR-34 inducible, Hoechst nuclei count, 48 h
[12] = biological target: NAD(+) hydrolase SARM1 (Homo sapiens) (UniProt Q6SZW1); assay: blocking NAD cleavage by SARM1 SAM-TIR – cell lysate, NAD-Glo luminescence (AID 1508614;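 active = compound whose remaining NAD level is above about 45 nM, limit read from the data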;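 also: higher remaining NAD means stronger inhibition of SARM1 NADase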); conditions: SAM-TIR HEK293T lysate NADase, at 1 µM, stronger effect = higher value
[13] = biological target: Mitogen-activated protein kinase 7 (Homo sapiens) (UniProt Q13164); assay: Gal4-ERK5 driven luciferase induction – cell-based, HTS, primary screen (AID 1508626;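 active = luciferase signal above three times the same-plate solvent-only control wells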;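 also: luciferase driven by Gal4-ERK5 fusion binding five Gal4 sites before minimal TATA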); conditions: HeLa Gal4-ERK5 transactivation, 18 h, at 5 µM, stronger effect = higher value
[14] = galactose survival enhancers in mitochondrial complex I cybrids – cell-based, galactose medium, ATP luminescence, primary screen (AID 1645843;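 active = z-score of at least 1.8 in each of two replicates, scored against plate mean and spread of sample wells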;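 also: positive z means more ATP and so rescue of galactose-driven cybrid death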); conditions: complex I mutant cybrid cells, 72 h, stronger effect = higher value
[15] = stimulators of insulin release from INS-1E, primary screen, cell-based, 5 mM glucose, NPC library (AID 1117329;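 active = compound raises insulin release from rat beta cells at 5 mM glucose, no numeric limit stated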); conditions: rat INS-1E insulin secretion, at 10 µM, stronger effect = higher value
[16] = inhibition of endothelial tube formation, primary screen, imaging, VEGF stimulated, CD31 staining, tube area, NPC library (AID 1117340;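 active = compound that reduces growth-factor-driven endothelial tube area in a mixed cell culture, no cutoff stated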); conditions: VEGF-stimulated ADSC/ECFC co-culture, at 10 µM, stronger effect = higher value
[17] = GLP1 release stimulators, primary, NCI-H716, NPC library (AID 1117341;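 active = compound raises GLP1 secretion from the human gut endocrine cells, with no numeric limit stated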); conditions: NCI-H716 cells, at 10 µM, stronger effect = higher value
[18] = MELAS cybrid and Rieske KO viability enhancers – cell-based, MELAS cybrids, Rieske KO mouse fibroblasts, CellTiter-Glo, primary screen (AID 1508586;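 active = mean z-score across replicates of 1.96 or higher in either the MELAS or the Rieske mutant cell line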;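 also: z relative to plate mean and SD of compound and empty wells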); conditions: low glucose
[19] = measured here: epithelial PC-3E GFP cell survival
[20] = measured here: mesenchymal TEM4-18 mCherry cell survival
[21] = MELAS cybrid survival, CellTiter-Glo 48 h, stronger effect = higher value
[22] = Rieske KO mouse fibroblast survival, CellTiter-Glo 72 h

Mitogen-activated protein kinase 7 (Homo sapiens), sequence (Q13164 whole entry, looked up, the tested form may be a part): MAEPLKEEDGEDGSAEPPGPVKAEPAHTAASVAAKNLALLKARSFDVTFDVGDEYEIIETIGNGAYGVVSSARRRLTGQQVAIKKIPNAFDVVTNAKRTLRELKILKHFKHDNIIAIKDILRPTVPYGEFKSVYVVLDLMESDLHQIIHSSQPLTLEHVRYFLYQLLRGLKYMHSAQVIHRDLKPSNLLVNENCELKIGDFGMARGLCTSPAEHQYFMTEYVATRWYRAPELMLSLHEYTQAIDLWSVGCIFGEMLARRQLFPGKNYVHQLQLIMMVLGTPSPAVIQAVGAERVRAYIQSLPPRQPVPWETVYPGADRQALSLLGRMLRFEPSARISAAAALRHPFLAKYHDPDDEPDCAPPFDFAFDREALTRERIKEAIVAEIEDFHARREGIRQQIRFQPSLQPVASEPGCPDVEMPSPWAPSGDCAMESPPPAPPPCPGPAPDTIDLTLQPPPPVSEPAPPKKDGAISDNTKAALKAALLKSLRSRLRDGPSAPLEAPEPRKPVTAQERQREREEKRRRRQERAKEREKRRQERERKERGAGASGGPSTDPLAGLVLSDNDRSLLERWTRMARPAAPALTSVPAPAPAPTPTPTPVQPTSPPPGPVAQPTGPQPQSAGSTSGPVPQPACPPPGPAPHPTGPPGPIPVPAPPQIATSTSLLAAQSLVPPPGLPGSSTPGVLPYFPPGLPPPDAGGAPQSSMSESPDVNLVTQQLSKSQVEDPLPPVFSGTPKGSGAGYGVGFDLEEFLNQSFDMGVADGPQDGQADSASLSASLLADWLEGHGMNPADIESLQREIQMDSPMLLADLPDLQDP
6-phosphogluconate dehydrogenase, decarboxylating (Homo sapiens), sequence (P52209 whole entry, looked up): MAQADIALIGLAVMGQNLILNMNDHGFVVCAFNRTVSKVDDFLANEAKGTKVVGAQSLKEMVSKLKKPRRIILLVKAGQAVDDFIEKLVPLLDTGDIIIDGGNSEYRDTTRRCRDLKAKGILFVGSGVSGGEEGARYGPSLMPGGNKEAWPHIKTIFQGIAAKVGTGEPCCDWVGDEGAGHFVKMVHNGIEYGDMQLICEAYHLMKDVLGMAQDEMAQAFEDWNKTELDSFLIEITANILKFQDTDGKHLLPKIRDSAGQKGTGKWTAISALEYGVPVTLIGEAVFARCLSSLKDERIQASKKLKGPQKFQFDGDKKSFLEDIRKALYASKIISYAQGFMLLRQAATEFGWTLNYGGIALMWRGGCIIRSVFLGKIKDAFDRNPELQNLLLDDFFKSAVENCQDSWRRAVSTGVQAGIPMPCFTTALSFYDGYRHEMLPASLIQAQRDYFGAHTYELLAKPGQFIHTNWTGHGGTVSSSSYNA
NAD(+) hydrolase SARM1 (Homo sapiens), sequence (Q6SZW1 whole entry, looked up, the tested form may be a part): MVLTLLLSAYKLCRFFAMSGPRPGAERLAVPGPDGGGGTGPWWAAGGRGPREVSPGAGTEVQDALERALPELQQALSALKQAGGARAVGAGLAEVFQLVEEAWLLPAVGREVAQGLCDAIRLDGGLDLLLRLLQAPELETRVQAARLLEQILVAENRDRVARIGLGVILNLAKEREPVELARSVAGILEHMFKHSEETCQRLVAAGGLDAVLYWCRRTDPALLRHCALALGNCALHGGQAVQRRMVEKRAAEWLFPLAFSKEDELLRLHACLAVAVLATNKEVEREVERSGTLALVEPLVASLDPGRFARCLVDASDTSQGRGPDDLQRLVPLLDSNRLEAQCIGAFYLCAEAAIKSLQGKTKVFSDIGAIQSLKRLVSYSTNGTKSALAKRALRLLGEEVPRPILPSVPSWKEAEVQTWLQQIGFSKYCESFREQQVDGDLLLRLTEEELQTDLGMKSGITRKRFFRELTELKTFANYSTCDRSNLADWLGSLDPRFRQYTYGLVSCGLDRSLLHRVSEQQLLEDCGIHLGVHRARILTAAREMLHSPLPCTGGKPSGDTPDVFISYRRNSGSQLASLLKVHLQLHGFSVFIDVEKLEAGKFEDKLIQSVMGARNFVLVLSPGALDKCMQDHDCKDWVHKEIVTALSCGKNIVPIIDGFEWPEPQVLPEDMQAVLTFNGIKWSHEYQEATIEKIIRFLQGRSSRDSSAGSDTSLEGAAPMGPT

CN1C(=O)CC[C@H]1c1cccnc1
inactive: survival [2] 19.8 | nuclear beta-catenin stimulation ([3]; at 10 µM) -1.4% | viability decrease [4] 22.7% | inhibition of viability [5] 12.8% | viability decrease (inhibition) [6] -3% | viability decrease (inhibition) [7] 14.2% | inhibition [8] 7.9% | mean signal [9] 242 | red/green cell ratio (normalised) [10] 1.08 | fold change ([11]; stronger effect = lower value, cell number ratio, induced over uninduced) 1 and 0.929 and 0.864 | remaining NAD [12] 22 nM | luciferase signal [13] 64 AU | z-score [14] 0.48
1.13: normalised cell number [10, 19]
1.81 and 1.06 and 0.497: fold change ([11]; measured here: relative caspase fold change +Dox/-Dox)
10100 and 8480 and 11900: cell count ([11]; measured here: total cells without miR-34 induction)
1.23: normalised cell number [10, 20]
5.5%: nuclear beta-catenin stimulation ([3]; stimulation, at 2 µM)
10100 and 7880 and 10300: cell count ([11]; measured here: total cells with miR-34 induction, stronger effect = lower value)
25.7%: inhibition [1]

C[C@@H](c1ncncc1F)C(O)(Cn1cncn1)c1ccc(F)cc1F (some centres undefined)
inactive: insulin secretion stimulation [15] 3.8% | viability decrease [4] -3.3% | tube area decrease [16] -5.2% | GLP1 secretion stimulation [17] -0.7% | inhibition of viability [5] 11.9% | viability decrease (inhibition) [6] 4.6% | viability decrease (inhibition) [7] -4.3%

CC(C)NCC(O)COc1cccc2[nH]ccc12 (centres undefined)
-39.9%: inhibition [1]
1.17: normalised cell number [10, 20]
0.83: normalised cell number [10, 19]
-0.0517 and -0.221: z-score [18, 22]
inactive: survival [2] 5.75 | insulin secretion stimulation [15] 0.3% | viability decrease [4] 17.5% | tube area decrease [16] 0% | GLP1 secretion stimulation [17] 1.4% | inhibition of viability [5] -13.4% | viability decrease (inhibition) [6] -0.7% | viability decrease (inhibition) [7] -7.1% | inhibition [8] 11.4% | mean signal [9] 248 | red/green cell ratio (normalised) [10] 1.41 | z-score [18, 21] -0.583 and -0.452 | remaining NAD [12] 10 nM | luciferase signal [13] 84 AU

CNCCCN1c2ccccc2CCc2ccccc21
1.36: normalised cell number [10, 19]
0.183: z-score [18, 22]
-34.3%: inhibition [1]
inactive: survival [2] 2.75 | insulin secretion stimulation [15] 15.8% | viability decrease [4] -17.7% | tube area decrease [16] 12.6% | GLP1 secretion stimulation [17] 5.9% | inhibition of viability [5] 37.5% | viability decrease (inhibition) [7] 33.3% | inhibition [8] 3.76% | mean signal [9] 181 | red/green cell ratio (normalised) [10] 1.1 | z-score [18, 21] 0.0784 | remaining NAD [12] 10 nM | luciferase signal [13] 80 AU | z-score [14] -0.895 and -0.71
active: viability decrease (inhibition) [6] 104%
1.5: normalised cell number [10, 20]
